The record followed here is PubChem BioAssay (NCI).

Each structure is given as a SMILES string. Several values for one entry are separate records, joined by “and”; a condition that tells them apart may be missing. Equal values may be shown once. The panel holds about 79,000 compounds, 15% with a hit somewhere; the sample as a whole holds those more often. Activity calls are given as the source filed them. Cut-off read from the data, not from the text of the source: active = growth inhibition above about 70%; inactive = the rest.

The first assay can be described thus: NCI Yeast Anticancer Drug Screen. Data for the bub3 strain (AID 167). The conditions noted are these: S. cerevisiae bub3 mutant strain, at 50.0 µM, stronger effect = higher value. Summed up: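 In this screen, a yeast mutant lacking normal mitotic checkpoint function is challenged with compound. Relative growth versus vehicle gives the inhibition value.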
`CC(N)CN.CC(N)CN.[Cl-].[O]=[Os+2]=[O]` (stereo not given): the growth inhibition is -16.1% (inactive).
Take `O=C(Nc1ccccc1Cl)Oc1c(Cl)cc(S(=O)(=O)F)cc1Cl`: the growth inhibition is -2.05% (inactive).
On to `CC(=O)Nc1nc(CCl)cs1`, for which the growth inhibition was 27.3% (inactive).
For the compound `O/N=C1\CN2CCC1CC2`, the growth inhibition was 10.4% (inactive).
For the compound `Cc1c(OCC(=O)N/N=C/c2ccc(N(CCCl)CCCl)cc2)ccc2c(=O)c3ccccc3oc12`, the growth inhibition is 13.8% (inactive).
Same read-out and setting: the figure for `COc1ccccc1N=Nc1cccc[c]1[Hg][Cl]` is 98% (active); for `CC1CC(C)(O)CC(C(O)CC2CC(=O)NC(=O)C2)C1=O` (stereo not given) it is 67% (inactive).
As to `Cc1nccc2c1[nH]c1ccc(Br)cc12`, the growth inhibition is 9.55% (inactive).
As for `CC(=O)C1(c2ccccc2)CCNCC1`, the growth inhibition was -3.9% (inactive).
For `CC(C)(C)OC(=O)NCC(=O)NC(CSC(c1ccccc1)c1ccccc1)C(=O)NCC(=O)O` (stereo not given), the growth inhibition was -4.9% (inactive).
Still for that read-out and setting: the figure for `CSCC(NP1(=O)SC(NN=C(C)C)=NC1(C)C)C(=O)O` (stereo not given) is 17.6% (inactive).
Consider `CCCCCCCC(=O)O.[Pb]`, for which the growth inhibition is -6% (inactive).
`O=[N+]([O-])c1ccc(/C=C/c2ccc(Cl)c(S(=O)(=O)F)c2)c(Cl)c1`: the growth inhibition was 13% (inactive).
Consider `CC(C)c1cc2c(cc1O)C1(C)CCCC(C)(C)C1CC2=O` (stereo not given), for which the growth inhibition is 27.9% (inactive).
On to `CCCCCCCCCCBr`, for which the growth inhibition was 17.1% (inactive).
On to `CC12OC1(C)C1C(=O)OCC1C2=O` (stereo not given), for which the growth inhibition is 3% (inactive).
Consider `NC(=O)c1ccc([As](=O)(O)O)cc1[N+](=O)[O-]`, for which the growth inhibition was -6.9% (inactive).
For the compound `C=Cc1cc(OC)c2c(c1)c(=O)oc1c2cc(OC)c2c(O)ccc(C3OC(C(C)O)C(O)C3O)c21` (stereo not given), the growth inhibition is 90% (active).
As for `CN1C(=O)N(C)P1(Cl)(Cl)Cl`, the growth inhibition is 0.2% (inactive).
Regarding `Cc1cc(NC2=NCCO2)c2c(c1C)CCCC2`, the growth inhibition was -7.85% (inactive).
Take `CCCCCCCCCCCOP(=O)(OCC)OCC`: the growth inhibition was 99.7% (active).
On to `CC1C(c2ccccc2)OCCN1C` (stereo not given), for which the growth inhibition was -16.4% (inactive).
As for `O=[As](O)(O)c1ccc(F)cc1`, the growth inhibition was 9.3% (inactive).
Turning to `Cc1cc(N(CCCl)CCCl)ccc1CN1CCCN(Cc2ccc(N(CCCl)CCCl)cc2C)C1c1ccccc1O`, the growth inhibition was 0.05% (inactive).
On the same count and under the same terms, the figure for `CN(C)P(=O)(N(C)C)N(C)CO` is 18.2% (inactive).

A further assay in a line: NCI Yeast Anticancer Drug Screen. Data for the mlh1 rad18 strain (AID 175). To be noted: S. cerevisiae mlh1 rad18 strain growth inhibition; at 50.0 µM; stronger effect = higher value. In a few lines: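 Yeast w/ defined DNA-repair lesions; compound exposure; growth vs vehicle controls → % inhibition.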
On to `CC12CCC3C(CCC4(C)CC(OC(=O)Cc5ccc(N(CCCl)CCCl)cc5)CCC34C)C1CCC2=O` (stereo not given), for which the growth inhibition is 3.65% (inactive).
As for `CC(=O)OC1CCC2(C)C3CCC4(C)C(Oc5ccccc5)CCC4C3CC(Br)C2(O)C1` (stereo not given), the growth inhibition is -43% (inactive).
On the same count and under the same terms, the figure for `O=C(O)c1ccccc1O.[Cu]` is -8.65% (inactive); for `[C-]#[O+].[C-]#[O+].[C-]#[O+].[C-]#[O+].[C-]#[O+].[C-]#[O+].[C-]#[O+].[C-]#[O+].[C-]#[O+].[C-]#[O+].[Mn].[Mn]` it is -25.9% (inactive); for `CCN(CC)C(=O)N1CN(c2ccccc2)C2(CCN(CCCC3(c4ccc(F)cc4)OCCO3)CC2)C1=O` it is 49.9% (inactive).
Regarding `O=[P+](O)c1ccccc1`, the growth inhibition was -5.5% (inactive) and 1.3% (inactive).
Same read-out and setting: in the case of `CCCC1CC=CCC12C(=O)NC(=O)NC2=O` (stereo not given) it was 12.9% (inactive).
`OC1=C2CCCCCC2=[N+]2CCCCC2C1` (stereo not given): the growth inhibition was 70.8% (active).
Same read-out and setting: in the case of `O=C1NCCCCC1Cl` (stereo not given) it was 14.5% (inactive); in that of `O=NN1CCOCC1`, 31.1% (inactive); in that of `[Se]c1nc(N2CCOCC2)ncc1-c1ccccc1`, 9% (inactive).
Consider `COc1ccc(/C=C/c2cc(OC)c3c(c2)OCO3)cc1O`, for which the growth inhibition is -7.75% (inactive).
The same measure, in the same setting: in the case of `ClCCN(CCCl)c1ccc(CCN2CCOCC2)cc1` it was 9.3% (inactive).
As for `COC(=O)C[CH2][Sn]([CH2]CC(=O)OC)([c]1ccccc1)[c]1ccccc1`, the growth inhibition is -25.4% (inactive).
Regarding `[C-]#[O+].[C-]#[O+].[C-]#[O+].[C-]#[O+].[W].c1ccc([PH+](CC[PH+](c2ccccc2)c2ccccc2)c2ccccc2)cc1`, the growth inhibition is 8.95% (inactive).
Regarding `CC(N)CN.CC(N)CN.[Cl-].[O]=[Os+2]=[O]` (stereo not given), the growth inhibition is -13.6% (inactive).
Take `O=C(Nc1ccccc1Cl)Oc1c(Cl)cc(S(=O)(=O)F)cc1Cl`: the growth inhibition was 44.2% (inactive).
`CC(=O)Nc1nc(CCl)cs1`: the growth inhibition was 9.6% (inactive).
As for `O/N=C1\CN2CCC1CC2`, the growth inhibition was 20.3% (inactive).
For `Cc1c(OCC(=O)N/N=C/c2ccc(N(CCCl)CCCl)cc2)ccc2c(=O)c3ccccc3oc12`, the growth inhibition is -8.35% (inactive).
Turning to `COc1ccccc1N=Nc1cccc[c]1[Hg][Cl]`, the growth inhibition is 98.3% (active).
Consider `CC1CC(C)(O)CC(C(O)CC2CC(=O)NC(=O)C2)C1=O` (stereo not given), for which the growth inhibition is 68.2% (inactive).
Consider `Cc1nccc2c1[nH]c1ccc(Br)cc12`, for which the growth inhibition was 1.25% (inactive).
As for `CC(=O)C1(c2ccccc2)CCNCC1`, the growth inhibition was -3.35% (inactive).
Consider `CC(C)(C)OC(=O)NCC(=O)NC(CSC(c1ccccc1)c1ccccc1)C(=O)NCC(=O)O` (stereo not given), for which the growth inhibition is 15.1% (inactive).
As to `CSCC(NP1(=O)SC(NN=C(C)C)=NC1(C)C)C(=O)O` (stereo not given), the growth inhibition was -3.45% (inactive).
On the same count and under the same terms, in the case of `CCCCCCCC(=O)O.[Pb]` it was 14.8% (inactive); in that of `O=[N+]([O-])c1ccc(/C=C/c2ccc(Cl)c(S(=O)(=O)F)c2)c(Cl)c1`, -6.3% (inactive).
With `CC(C)c1cc2c(cc1O)C1(C)CCCC(C)(C)C1CC2=O` (stereo not given), the growth inhibition is 34.6% (inactive).
For the compound `CCCCCCCCCCBr`, the growth inhibition is -37.6% (inactive).
As for `CC12OC1(C)C1C(=O)OCC1C2=O` (stereo not given), the growth inhibition is -0.95% (inactive).
On to `NC(=O)c1ccc([As](=O)(O)O)cc1[N+](=O)[O-]`, for which the growth inhibition is -10.6% (inactive).
As for `C=Cc1cc(OC)c2c(c1)c(=O)oc1c2cc(OC)c2c(O)ccc(C3OC(C(C)O)C(O)C3O)c21` (stereo not given), the growth inhibition was 89.3% (active).
Turning to `CN1C(=O)N(C)P1(Cl)(Cl)Cl`, the growth inhibition is -14.9% (inactive).
As to `Cc1cc(NC2=NCCO2)c2c(c1C)CCCC2`, the growth inhibition is -5.35% (inactive).
As for `CCCCCCCCCCCOP(=O)(OCC)OCC`, the growth inhibition was 99.7% (active).
On to `CC1C(c2ccccc2)OCCN1C` (stereo not given), for which the growth inhibition was -32.2% (inactive).
The same measure, in the same setting: in the case of `O=[As](O)(O)c1ccc(F)cc1` it was 2.95% (inactive); in that of `Cc1cc(N(CCCl)CCCl)ccc1CN1CCCN(Cc2ccc(N(CCCl)CCCl)cc2C)C1c1ccccc1O`, 31.9% (inactive).
Regarding `CN(C)P(=O)(N(C)C)N(C)CO`, the growth inhibition was 4.6% (inactive).
